Source: PubChem BioAssay
Active and inactive are the calls of the source. Unless noted, no stated cut-off is given here; in the data, active means inhibition above about 80%; inactive means the rest.

How the values were obtained:
[1] = growth inhibition, single agent or in combination, cell-based, chromothripsis tumors, cisplatin or BGB combos (AID 1671449); details: LFS_MB_P medulloblastoma cells;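 further: cells exposed for 96 hours; 0% = vehicle DMSO and 100% = killing by high DMSO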
[2] = growth inhibition, single agent and combos, cell-based, chromothripsis tumors, cisplatin or BGB combos (AID 1671450); details: HDN33 neuroblastoma cells, stronger effect = higher value;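 further: cells exposed to compound for four days; 0% = vehicle DMSO and 100% = cell killing by high DMSO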
[3] = growth inhibition, single agents and combos, ICB984, cell-based, cisplatin or BGB combos, synergistic combos for chromothripsis tumors (AID 1671451; call rule not given here;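 further: cells exposed for 96 hours before readout; 0% = vehicle DMSO and 100% = killing by high DMSO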); details: ICB984 medulloblastoma cells, drug combinations, stronger effect = higher value
[4] = growth inhibition, single agents and combos, LFS_MB_1R, cell-based, cisplatin or BGB combos, synergistic combos for chromothripsis tumors (AID 1671452); details: LFS_MB_1R medulloblastoma cells, stronger effect = higher value;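 further: cells exposed for 96 hours before readout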
[5] = growth inhibition, single agents and combos, HTB85, cell-based, BGB or cisplatin IC20 combos, synergistic combos for chromothripsis tumors (AID 1671453); details: HTB85 osteosarcoma cells, drug combinations, stronger effect = higher value;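 further: cells exposed for 96 hours before readout; 0% = vehicle DMSO and 100% = high DMSO killing control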
[6] = growth inhibition, single agents and combos, CRL2098, cell-based, BGB or cisplatin IC20 combos, synergistic combos for chromothripsis tumors (AID 1671454); details: CRL2098 osteosarcoma cells, drug combinations, stronger effect = higher value;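 further: cells exposed for 96 h before readout; 0% = vehicle DMSO and 100% = killing by high DMSO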
[7] = growth inhibition, single agents and combos, HD-MB03, cell-based, BGB or cisplatin IC20 combos, synergistic combos for chromothripsis tumors (AID 1671455; in the data active means inhibition above about 83%;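 further: 0% = vehicle DMSO and 100% = high DMSO as cytotoxic control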); details: HD-MB03 medulloblastoma cells, stronger effect = higher value
[8] = growth inhibition, single agents and combos, UWB1.289, cell-based, BGB or cisplatin combos, synergistic combos for chromothripsis tumors (AID 1671456); details: UWB1.289 ovarian carcinoma cells, stronger effect = higher value;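 further: cells exposed to compound for four days; 0% = vehicle DMSO and 100% = killing by high DMSO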
[9] = growth inhibition, single agents and combos, LFS_MB_2R, cell-based, cisplatin combos, synergistic combos for chromothripsis tumors (AID 1671457); details: LFS_MB_2R medulloblastoma cells, stronger effect = higher value;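 further: cells exposed to compound for four days before readout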
[10] = growth inhibition, MDA-MB-436, cell-based, BGB or cisplatin combos, synergistic combos for chromothripsis tumors (AID 1671458; call rule not given here;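 further: cells exposed for 96 hours; 0% = vehicle DMSO and 100% = killing by high DMSO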); details: MDA-MB-436 breast carcinoma growth inhibition, drug combinations, stronger effect = higher value
[11] = UWB1.289_BRCA1 ovarian cancer growth, cell-based, BGB or cisplatin combinations (AID 1671459); details: UWB1.289 BRCA1 ovarian carcinoma, drug combinations, stronger effect = higher value
[12] = drug combination toxicity in non-malignant astrocytes – cell-based, BGB or cisplatin IC20 combos, cytotoxicity control for chromothriptic childhood tumor combination screen (AID 1671460); details: Human astrocytes, viability inhibition, drug combinations, at 0.5 µM, stronger effect = higher value;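 further: cells exposed to compounds for 96 hours before viability readout; 0% = vehicle and 100% = killing control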
[13] = BT084 cell growth, single and combined drugs, ICGC_MB145, cisplatin and BGB IC40 combos (AID 1671461); details: BT084 medulloblastoma cells, drug combinations, stronger effect = higher value;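 further: cells exposed to drugs for 96 hours; 0% = vehicle DMSO and 100% = high DMSO full killing control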
[14] = RCMB18 cell growth, single agent and combined, cisplatin and BGB IC40 combos (AID 1671462); details: RCMB18 medulloblastoma cells, stronger effect = higher value;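 further: cells exposed to compound for four days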
[15] = CRL1545 cell growth, single agent and combined, cisplatin and BGB IC20 combos (AID 1671464); details: CRL1545 osteosarcoma cells, stronger effect = higher value;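 further: cells exposed to compound for 96 hours before readout; 0% = vehicle DMSO and 100% = high DMSO killing control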
[16] = galactose survival enhancers in mitochondrial complex I cybrids – cell-based, galactose medium, ATP luminescence, primary screen (AID 1645843;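 active means z-score of at least 1.8 in each of two replicates, scored against plate mean and spread of sample wells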;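 further: positive z means more ATP and so rescue of galactose-driven cybrid death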); details: complex I mutant cybrid cells, 72 h, stronger effect = higher value
[17] = at 0.5 µM, stronger effect = higher value
[18] = measured here: combination with BGB IC20, at 0.005 µM
[19] = measured here: combination with BGB IC40, at 0.005 µM
[20] = measured here: combination with BGB IC40, at 0.05 µM
[21] = measured here: combination with cisplatin, at 0.5 µM, stronger effect = higher value
[22] = measured here: combination with cisplatin, at 5 µM, stronger effect = higher value
[23] = measured here: with BGB IC20 combination, at 0.5 µM
[24] = measured here: with cisplatin IC20 combination, at 0.5 µM
[25] = measured here: 5 uM single agent, at 5 µM
[26] = measured here: combination with cisplatin, at 0.5 µM
[27] = measured here: combination with cisplatin, at 5 µM
[28] = measured here: with BGB IC20, at 0.5 µM
[29] = measured here: with BGB IC20, at 5 µM
[30] = measured here: with cisplatin IC20, at 0.5 µM
[31] = measured here: with cisplatin IC20, at 5 µM
[32] = measured here: combination with BGB at IC20, at 0.5 µM
[33] = measured here: combination with cisplatin at IC20, at 0.5 µM
[34] = measured here: combo with BGB at IC20, at 0.5 µM
[35] = measured here: combo with cisplatin at IC20, at 0.5 µM
[36] = measured here: inhibition with BGB combination, at 0.05 µM
[37] = measured here: inhibition with cisplatin combination, at 0.05 µM
[38] = measured here: BGB combination, at 0.5 µM
[39] = measured here: BGB combination, at 5 µM
[40] = measured here: cisplatin combination, at 0.5 µM
[41] = measured here: cisplatin combination, at 5 µM
[42] = BGB combination, concentration series, at 5 µM
[43] = cisplatin combination, concentration series, at 5 µM
[44] = measured here: combo with BGB IC20
[45] = measured here: combo with cisplatin IC20
[46] = cisplatin combination, at 0.5 µM
[47] = measured here: BGB IC40 combination 0.05 uM, at 0.05 µM
[48] = measured here: BGB IC40 combination, at 0.05 µM

In the case of `COc1ccc(-c2nc(-c3cc(C(F)(F)F)cc(C(F)(F)F)c3)n(Cc3ccc(C(N)=O)cc3)c2-c2ccc(OC)cc2)cc1`, the inhibition [1, 17] is reported as -25% (inactive), the inhibition [1, 18] is reported as -26.9% and the inhibition [1, 19] is reported as -58.7%. The inhibition [1, 20] was -38.9%, the inhibition [1, 21] was -39.3% and the inhibition [1, 22] was -39.4%. For the same molecule, the inhibition ([2]; BGB combo, at 5 µM) was -37.8%, the inhibition ([2]; at 0.5 µM) was 0.84% (inactive) and the inhibition ([2]; cisplatin combo, at 5 µM) was -22.8%. The inhibition [2, 23] was 36.9%, the inhibition [2, 24] was -4.78% and the inhibition ([2]; single agent, at 5 µM) was -31.8%. For the same molecule, the inhibition ([3]; BGB IC20 combo, at 0.005 µM) was -2.07%, the inhibition ([3]; BGB IC40 combo, at 0.005 µM) was -30.8% and the inhibition ([3]; BGB IC40 combo, at 0.05 µM) was -25.1%. The inhibition ([3]; at 0.5 µM) was -9.24% (inactive), the inhibition ([3]; cisplatin combo, at 0.05 µM) was -31.6% and the inhibition ([3]; cisplatin combo, at 0.5 µM) was -14.1%. The inhibition ([3]; cisplatin combo, at 5 µM) was -32.9%, the inhibition [3, 25] was -2.84% and the inhibition ([4]; at 0.5 µM) was -33.2% (inactive). It also gave an inhibition [4, 20] of -28.8%, an inhibition [4, 26] of -57.5% and an inhibition [4, 27] of -46.5%. The inhibition ([5]; at 0.5 µM) was -24.2% (inactive), the inhibition [5, 28] was -10.5% and the inhibition [5, 29] was -7.08%. It also gave an inhibition [5, 30] of -32.4%, an inhibition [5, 31] of -14.9% and an inhibition ([5]; single agent, at 5 µM) of 13.9%. For the same molecule, the inhibition ([6]; at 0.5 µM) was -66.2% (inactive), the inhibition [6, 32] was -72.7% and the inhibition [6, 33] was -56.3%. The inhibition ([7]; at 0.5 µM) was -5.54% (inactive), the inhibition [7, 34] was -5.38% and the inhibition [7, 35] was 0.332%. The inhibition ([8]; at 0.5 µM) was -10.7% (inactive), the inhibition [8, 36] was -23.7% and the inhibition [8, 37] was -19.3%. For the same molecule, the inhibition ([9]; at 0.5 µM) was -16.7% (inactive), the inhibition [9, 26] was -7.64% and the inhibition [9, 27] was -13.3%. For the same molecule, the inhibition ([10]; at 0.5 µM) was -7.79% (inactive), the inhibition [10, 38] was -10.8% and the inhibition [10, 39] was -8.02%. It also gave an inhibition [10, 40] of -12.9%, an inhibition [10, 41] of -13.3% and an inhibition [11, 42] of 4.42%. The inhibition ([11]; at 0.5 µM) was -9.42% (inactive), the inhibition [11, 43] was 7.4% and the inhibition [12] was 5.71% (inactive). The inhibition [12, 44] was 1.56%, the inhibition [12, 45] was 6.54% and the inhibition ([13]; at 0.5 µM) was -7.83% (inactive). The inhibition [13, 46] was -5.41%, the inhibition ([13]; cisplatin combination, at 5 µM) was -208% and the inhibition [13, 47] was -36.9%. For the same molecule, the inhibition ([13]; single agent, at 5 µM) was -5.53%, the inhibition ([14]; at 0.5 µM) was -23% (inactive) and the inhibition ([14]; cisplatin combo, at 5 µM) was -55.8%. For the same molecule, the inhibition [14, 48] was -13.9%, the inhibition [14, 26] was -29.4% and the inhibition ([14]; single agent, at 5 µM) was -12.6%. For the same molecule, the inhibition ([15]; at 0.5 µM) was 21.1% (inactive), the inhibition [15, 23] was -22.6% and the inhibition [15, 24] was 42.1%. It also gave an inhibition ([15]; single agent, at 0.05 µM) of -21.9% and an inhibition ([15]; single agent, at 5 µM) of -24.7%.

For `COc1cccc(C(=O)N2CCC(n3cc(-c4ccccn4)nn3)CC2)c1`, the z-score [16] was 0.785 (inactive).

With `CC(C)(O)[C@H]1CC[C@@](C)(C2[C@@H](O)C[C@@]3(C)[C@@H]4C[C@H](O)C5C(C)(C)[C@@H](O)CCC56CC46CC[C@]23C)O1` (some centres not stated) the inhibition [1, 17] was -20.9% (inactive), the inhibition [1, 18] was -17.4% and the inhibition [1, 19] was 78.4%. For the same molecule, the inhibition [1, 20] was -19.9%, the inhibition [1, 21] was -28% and the inhibition [1, 22] was -7.56%. The inhibition ([2]; BGB combo, at 5 µM) was -24.9%, the inhibition ([2]; at 0.5 µM) was 2.8% (inactive) and the inhibition ([2]; cisplatin combo, at 5 µM) was -13.8%. For the same molecule, the inhibition [2, 23] was -6.04%, the inhibition [2, 24] was 14.5% and the inhibition ([2]; single agent, at 5 µM) was -12.8%. It also gave an inhibition ([3]; BGB IC20 combo, at 0.005 µM) of -5.6%, an inhibition ([3]; BGB IC40 combo, at 0.005 µM) of -12.2% and an inhibition ([3]; BGB IC40 combo, at 0.05 µM) of -16.5%. For the same molecule, the inhibition ([3]; at 0.5 µM) was -16.2% (inactive), the inhibition ([3]; cisplatin combo, at 0.05 µM) was -22.4% and the inhibition ([3]; cisplatin combo, at 0.5 µM) was -30.1%. The inhibition ([3]; cisplatin combo, at 5 µM) was -15.7%, the inhibition [3, 25] was -12.4% and the inhibition ([4]; at 0.5 µM) was -15.4% (inactive). The inhibition [4, 20] was -5.25%, the inhibition [4, 26] was -36.6% and the inhibition [4, 27] was -6.73%. The inhibition ([5]; at 0.5 µM) was -5.42% (inactive), the inhibition [5, 28] was 4.96% and the inhibition [5, 29] was -8.72%. It also gave an inhibition [5, 30] of -17.2%, an inhibition [5, 31] of -11.8% and an inhibition ([5]; single agent, at 5 µM) of 5.09%. The inhibition ([6]; at 0.5 µM) was -14.8% (inactive), the inhibition [6, 32] was -24.4% and the inhibition [6, 33] was -18.8%. For the same molecule, the inhibition ([7]; at 0.5 µM) was -9.5% (inactive), the inhibition [7, 34] was -9.93% and the inhibition [7, 35] was -11.4%. For the same molecule, the inhibition ([8]; at 0.5 µM) was 0.78% (inactive), the inhibition [8, 36] was -14.1% and the inhibition [8, 37] was -5.37%. The inhibition ([9]; at 0.5 µM) was -6.35% (inactive), the inhibition [9, 26] was -24.6% and the inhibition [9, 27] was -28.9%. For the same molecule, the inhibition ([10]; at 0.5 µM) was -12% (inactive), the inhibition [10, 38] was -4.92% and the inhibition [10, 39] was -19.3%. It also gave an inhibition [10, 40] of -27.4%, an inhibition [10, 41] of -20.3% and an inhibition [11, 42] of 9.93%. For the same molecule, the inhibition ([11]; at 0.5 µM) was -4.21% (inactive), the inhibition [11, 43] was 7.75% and the inhibition [12] was 0.26% (inactive). The inhibition [12, 44] was 10.1%, the inhibition [12, 45] was -8.09% and the inhibition ([13]; at 0.5 µM) was -8.31% (inactive). For the same molecule, the inhibition [13, 46] was -3.58%, the inhibition ([13]; cisplatin combination, at 5 µM) was -121% and the inhibition [13, 47] was -25.1%. For the same molecule, the inhibition ([13]; single agent, at 5 µM) was -6.41%, the inhibition ([14]; at 0.5 µM) was -30.6% (inactive) and the inhibition ([14]; cisplatin combo, at 5 µM) was -6.31%. It also gave an inhibition [14, 48] of -14.5%, an inhibition [14, 26] of -79% and an inhibition ([14]; single agent, at 5 µM) of -0.285%. The inhibition ([15]; at 0.5 µM) was 8.92% (inactive), the inhibition [15, 23] was -5.47% and the inhibition [15, 24] was 14.8%. For the same molecule, the inhibition ([15]; single agent, at 0.05 µM) was -11.3% and the inhibition ([15]; single agent, at 5 µM) was -13%.
